# Rab9 promoter act – activates the Rab9 promoter. Potency, µM (top dose mostly 9.22 µM), inactives show top-dose activation, negative = inhibition, actives largely listed as activators. Huh7 Rab9 promoter-luciferase reporter, luminescence, 24 h. 2.8% of 320,000 active. AID 485297; further: % of control where 0% means no effect; nearly all actives have a fitted effect of over 60% in size
#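 Quantitative HTS format; Huh7 Rab9-luciferase reporter cells (1500/well) receive compound 2 h post-plating, incubate 24 h at 37 °C, then get luciferase reagent for 10 min before luminescence reading.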
# p53 reactivator – re-activators of mutant p53; H1299 p53-A138V BP100-luciferase reporter, luminescence, 24 h; Potency, µM (top dose mostly 92.2 µM), inactives show top-dose activity change, positive = activation, most hits filed as activators; 0.063% of 320,000 active; further: % of control where 0% means no effect; nearly all actives have a fitted effect of over 45% in size
#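 H1299 (p53-null), stable ts p53-A138V + BP100-Luc; 1000 cells/well, Opti-MEM/10% FBS; cpd 4 pt, 1:5; 24 h, 37 deg C, 5% CO2; detection reagent 10 min RT; luminescence.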
# FLuc modulator – inhibits or activates purified firefly luciferase, miR-21 counter-screen; Potency, µM (titrated, usually from 57.5 µM), inactives show at the highest dose activity change, negative = inhibition, usual class: inhibitors; purified FLuc, Km substrates, luminescence inhibition; P08659; 6.9% of 360,000 active;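 further: plate controls were vehicle for no effect and reference inhibitor for full effect; nearly all actives have a fitted effect of over 55% in size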
# Target sequence (P08659 whole entry, looked up): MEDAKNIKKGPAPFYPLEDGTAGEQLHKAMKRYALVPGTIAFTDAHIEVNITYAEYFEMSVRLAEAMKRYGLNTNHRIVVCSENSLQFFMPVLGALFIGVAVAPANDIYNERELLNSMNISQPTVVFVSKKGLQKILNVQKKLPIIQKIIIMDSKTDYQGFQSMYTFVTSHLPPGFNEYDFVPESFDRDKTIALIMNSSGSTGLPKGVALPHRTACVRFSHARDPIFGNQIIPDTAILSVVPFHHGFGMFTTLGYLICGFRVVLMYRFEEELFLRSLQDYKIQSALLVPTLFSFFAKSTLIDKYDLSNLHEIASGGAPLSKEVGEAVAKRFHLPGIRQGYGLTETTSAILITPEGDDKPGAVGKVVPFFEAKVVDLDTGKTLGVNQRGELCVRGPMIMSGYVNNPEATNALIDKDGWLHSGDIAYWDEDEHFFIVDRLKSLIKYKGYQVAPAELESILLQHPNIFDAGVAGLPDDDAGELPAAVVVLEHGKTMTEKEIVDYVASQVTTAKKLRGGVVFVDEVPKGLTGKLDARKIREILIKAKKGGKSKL
#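 Purified P. pyralis luciferase, 10 nM final, with Km-level 10 uM D-luciferin and 10 uM ATP in 50 mM Tris acetate pH 7.5, 10 mM Mg acetate, 0.01% Tween-20, 0.05% BSA; 6-point qHTS titration about 60 µM downward; luminescence read.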
# ELG1 genotox – genotoxicity induction in ELG1-luciferase HEK293T cells; HEK293T ELG1-luciferase reporter, luminescence, 16 h; Potency, µM (titrated, usually from 46 µM), for the others: at the top dose activity change, positive = activation, actives largely listed as activators; 1.3% of 330,000 active; further: % of control where 0% means no effect; nearly all actives have a fitted effect of over 60% in size
#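 Quantitative HTS format in 1536-well plates. HEK293T ELG1-luciferase reporter cells receive test compound and are incubated 16 hr at 37 °C, 5% CO2; ONE-Glo added, 30 min room temperature, then luminescence read.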
# SMN2 splice up – SMN2 splice variant enhancement | HEK293 SMN2-luciferase splicing reporter, luminescence, 30-36 h | Potency, µM (highest dose often 46.1 µM), for inactives: at the top dose activity change, positive = activation, usual class: activators | 2.8% of 210,000 active | AID 1458; further: % of control where 0% means no effect; nearly all actives have a fitted effect of over 55% in size
#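 HEK293 cells carry an SMN2 […]–luciferase reporter in which exon 7 inclusion puts luciferase in frame. Cells were plated 10-12 h before compound addition, then incubated 30-36 h at 37C. ONE-Glo luminescence was read; sodium butyrate at 4.5 mM final served as control.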
# NPC1 promoter act – activators of NPC1 promoter. Potency, µM (series often up to 9.22 µM), without a hit: at the top dose activation, most hits filed as activators. Huh7 NPC1 promoter luciferase reporter, 24 h. 2.4% of 320,000 active; further: % of control where 0% means no effect; nearly all actives have a fitted effect of over 60% in size
#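 Stably transfected Huh7 (NPC1 promoter→luciferase), 1500 cells/well in Opti-MEM + 10% FBS, 2 h settle, then compound 24 h at 37 °C. Luminescence after 10 min with Amplite reagent.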
# * marks the source's active call; other numbers are inactive results; ? = inconclusive; / = no result shown; ! = not confirmed by another sample; [ ] = another dose, or the depositor's remark. Hits are enriched below; roughly 7.4% of the tested compounds scored in any of these assays. The call rests on the fitted dose curve; in most records, active means well fitted curve in the direction sought with a large enough effect; inconclusive means small, poorly fitted or top-dose-only effect, or another doubt; inactive means no such curve, though single readings can be large; an effect the other way counts as inactive or inconclusive. Potency means the concentration at half of the fitted maximal effect.
SMILES,Rab9 promoter act,p53 reactivator,FLuc modulator,ELG1 genotox,SMN2 splice up,NPC1 promoter act
CC(C)(C)C(=O)O/N=C(\N)COc1cccc(Cl)c1,-1%,13%,17µM*,8%,/,3%
COc1cccc(CNC(=O)c2sc3nc[nH]c(=O)c3c2C)c1,/,/,-8%,/,/,/
Cc1ccccc1N1C(=O)c2cc(S(N)(=O)=O)c(Cl)cc2NC1C (stereo not given),-7%[46.1 µM],1%,1%,-20%,-3%,-5%[46.1 µM]
N#CCn1cc(/C=N/NC(=O)c2cc3c(ccc4ccccc43)o2)c2ccccc21,-5%,-2%,?,-3%,/,-13%
CCOC(=O)C1CCCN(C(=O)c2cc(Nc3ccc(OC)cc3)nc3ccccc23)C1 (stereo not given),/,/,15µM*,/,-5%,/
Cc1ccc2nc(N3C(=O)C(O)=C(C(=O)c4ccco4)C3c3cccs3)sc2c1 (stereo not given),16%,?,17µM*,12%,0%,-3%
COc1ccccc1C(=O)Oc1ccc(C(C)(C)C)cc1,4%,0%,6µM*,4%,-30%,-1%
CCOC(=O)c1sc(=NC(=O)c2cccs2)n(C)c1C,?,-5%,1.3µM*,?,3.2µM*,1%
O=C(CCNC(=O)c1ccc(Br)cc1)Nc1nccs1,12%,-2%,-16%,1%,-5%,1%
C=CCNc1nc(-c2cc3ccccc3o2)cs1,0.63µM*,?,0.34µM*,0.52µM*,0.56µM*,1µM*
COc1ccc(NC(=O)N2CCCC3(CCN(C(=O)c4cccc(F)c4)CC3)C2)cc1,/,/,/,/,-7%,/
O=C1CN(C(=O)COc2c(F)c(F)cc(F)c2F)c2ccccc2N1,7%,-11%,5%,4%,/,-6%
CN[C@H](CC(C)C)C(=O)N[C@H]1C(=O)N[C@@H](CC(N)=O)C(=O)N[C@@H]2C(=O)N[C@H]3C(=O)N[C@H](C(=O)N[C@H](C(=O)O)c4cc(O)cc(O)c4-c4cc3ccc4O)[C@H](O)c3ccc(c(Cl)c3)Oc3cc2cc(c3O[C@@H]2O[C@H](CO)[C@@H](O)[C@H](O)[C@@H]2O[C@H]2C[C@](C)(N)[C@H](O)[C@H](C)O2)Oc2ccc(cc2Cl)[C@H]1O,-6%[46.1 µM],/,/,/,/,3%[46.1 µM]
COC(=O)Cc1c(O)ccn(CCc2c[nH]c3ccccc23)c1=O,-11%,1%,-3%,2%,6%,-2%
CC(=O)Nc1ccc(/C=C2\CCc3ccccc3C2=O)cc1,?,-7%,6.7µM*,?,/,3.2µM*
CC(C)(O[C@@H]1O[C@H](CO)[C@@H](O)[C@H](O)[C@H]1O)[C@H]1Cc2cc3ccc(=O)oc3cc2O1,-6%,-4%,-2%,1%,-5%,-2%
COC(=O)c1c(O)c2c([nH]c1=O)CCCC2,-3%,0%,4%,0%,-11%,-4%
Cc1ccccc1NS(=O)(=O)c1nnc(NC(=O)c2ccc(Cl)cc2)s1,-8%,9%,2.4µM*!,0%,/,-9%
CN(C)c1ccc(CNC(=O)c2ccc(Cn3c(SCc4ccccc4)nc4cccnc43)cc2)cc1,/,/,2.7µM*,/,6%,/
O=C(Nc1ccc(Cl)cc1Cl)c1cc2ccccc2o1,1.6µM*,6%,0.95µM*,?,/,1.4µM*
COc1ccc(-c2noc(COc3ccc4c(c3)OCO4)n2)cc1,2%,-3%,5%,0%,2%,-4%
CC(=O)c1ccc(Nc2nc(-c3cccnc3)cs2)cc1,21%,20%,?,?,/,4%
Cc1cccc(OCC(=O)N2CCN(C(=O)Cc3ccccc3)CC2)c1,-2%,22%,3%,-2%,-7%,-3%
Cc1cc(S(=O)(=O)Nc2cccc(-c3ccc(N4CCOCC4)nn3)c2)c(C)cc1Cl,/,/,12µM*,/,/,/
O=C(CSc1nc2ccccc2nc1Cc1ccccc1F)Nc1cccc(C(F)(F)F)c1,/,/,7%,/,-2%,/
SMILES,Rab9 promoter act,p53 reactivator,FLuc modulator,ELG1 genotox,SMN2 splice up,NPC1 promoter act
CC(=O)Nc1cc(C(=O)NCc2ccc(C)cc2)ccc1S(=O)(=O)c1ccc(Cl)cc1,/,/,-1%,/,/,/
CC(NC(=O)c1cc(COc2c(F)cccc2F)on1)c1cnn(-c2ccccc2)c1 (stereo not given),?,6%,17µM*,18%,/,23%
CCc1c(C(=O)NNC(=S)NC2CCCCC2)csc1C,22%,0%,-2%,-3%,1.6µM*,17%
COc1ccc(-c2nc(-c3ccc(Br)cc3)no2)c(OC)c1,/,/,1.2µM*,/,7.1µM*,/
CCN1C(=O)CC(C(=O)Nc2ccc(OC)cc2)SC1=Nc1ccc(C)c(C)c1 (stereo not given),/,/,-1%,/,-9%,/
Cn1cc(/C=C/C(=O)N2CCCC(C(=O)c3ccc(C(C)(C)C)cc3)C2)cn1 (stereo not given),-1%,3%,17µM*,-4%,/,0%
O=C(Nc1cccc(O)c1)c1cc(-c2cccs2)on1,-2%,?,0.85µM*,12µM*,/,-1%
COc1cc2c(cc1OC)/C(=C/C(=O)c1ccccc1)NCC2,-2%,-7%,-18%,12%,/,22%
O=c1cc(O)c2ccc(O)cc2o1,8%,0%,-1%,1%,/,0%
Fc1cc(Br)ccc1NC(=S)Nc1ccccc1,?,?,19µM*,9%,18µM*,?
C=CCn1c(SCc2ccccc2Cl)nnc1-c1sc2nc(C)cc(C)c2c1N,-11%,2%,0%,-6%,/,0%
COc1ccc(Cl)cc1C(=O)Nn1cnnc1,-2%,/,1%,-1%,/,-2%
COc1ccccc1C(=O)NCC1(N2CCN(C)CC2)CCCCC1,/,/,4%,/,/,/
NCCCc1ccc2oc3ccccc3c2c1,/,/,/,/,-2%[9.22 µM],/
Cc1ccc(SCCN2CCC(C(C)(C)C)CCC2=O)cc1 (stereo not given),22%,/,?,11%,/,20%
CCOC(=O)Cc1csc(NC(=O)c2ccc(Br)cc2)n1,0%,5%,21µM*,-3%,/,1%
CN(C)c1ccc(/C=N\NC(=O)c2cccc3cc[nH]c23)cc1,?,17%,12µM*,?,/,22%
O=C(c1csnn1)N1CCC2(CCCN(C(c3ccccc3)c3ccccc3)C2)CC1,/,/,/,/,-25%,/
O=C(O)c1cccc(NC(=S)NC(=O)c2cccc(OCc3ccccc3)c2)c1,?,11%,19µM*,9%,/,25%
Cc1ccccc1Nc1c(-c2c[nH]c3ccccc23)nc2ccccn12,/,/,5%,/,22%,/
O=C(O)c1cc(-c2cccs2)nc2ccc(Br)cc12,3%,6%,19µM*,-1%,/,1%
CCOC(=O)c1c(C)n(-c2ccccc2)c2ccc(OC(=O)c3ccccc3NC(=O)C(C)(C)C)cc12,/,/,-2%,/,-9%,/
COc1cccc(/C=C2\Oc3cc(OCC(=O)N4CCCC4)ccc3C2=O)c1OC,-1%,6%,9.5µM*,2%,/,-3%
NCC1OC(O[C@H]2[C@H](O)[C@@H](OC3C(O)C(N)CC(N)C3OC3OC(CO)C(O)C(O)C3N)O[C@@H]2CO)C(N)C(O)C1O (stereo not given in full),-16%[46.1 µM],/,/,/,/,-6%[46.1 µM]

# Assay outcomes (PubChem BioAssay)
